High-throughput results as filed in PubChem.
Compounds with a hit are over-represented: about 2.2% of the library has one in this group of screens.
TRPM1 prom inh – reduces MITF-dependent TRPM1 promoter luciferase signal; SK-MEL-5 TRPM1 promoter luciferase, 24 h; inhibition, % at 12.5 µM; actives 0.83% (n = 330,000); AID 488899;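 active means mean inhibition across replicates of 60% or more, whatever share of single replicates reaches that level; inconclusive means some that reach 60%, reason not given; inactive means mean inhibition across replicates below 60%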
PAX8 inh HTS – lowers PAX8-driven luciferase in RMG-I cells; actives 1.2% (n = 360,000); inhibition, % at 12.6 µM; RMG-I TPO-luciferase reporter, SteadyGlo, 24 h;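 active means mean replicate inhibition at least 60% with every replicate also reaching 60%; inconclusive means only one of the two criteria is met; inactive means mean below 60% and not all replicates reaching 60%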;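 further: luciferase light reporting Pax8 driven TPO promoter activity; plate controls were median of neutral control wells for no effect and mitoxantrone controls for full effect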
PGC1a acetyl inh – lowers PGC1a acetylation signal in U2OS cells; AlphaScreen anti-acetyl-lysine; with virally co-expressed GCN5 acetyltransferase; inhibition, % at 15.6 µM; actives 0.17% (n = 350,000); AID 651687;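 active means every replicate shows inhibition of at least 40%; inconclusive means mean inhibition at least 40% but some replicate below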;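 further: 0% = neutral control wells and 100% = positive control wells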
EBV LMP1 NFkB – inhibitors of Epstein-Barr LMP1-induced NF-kappaB reporter; LMP1-induced NF-kappaB luciferase reporter cells, luminescence; actives 0.69% (n = 350,000); AID 504558; inhibition, % at 12.5 µM; in the data active means inhibition above about 41%; inconclusive means no clear call, values can overlap the other calls;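 further: 0% = neutral control wells and 100% = reference inhibitor control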
EWS-Fli block – blocks EWS/Fli oncoprotein-driven transcription; actives 0.67% (n = 350,000); AID 651661; inhibition, % at 12.6 µM; A673 NR0B1-luciferase reporter, viability-normalised;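 active means mean inhibition of at least 50% after viability correction, with every replicate also passing that limit; inconclusive means mean reaches 50% but only one of two replicates passes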;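 further: firefly luciferase signal divided by Alamar Blue viability fluorescence both relative to DMSO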
LGR2 antag – Drosophila LGR2 receptor signaling inhibition | HEK293 LGR2, CRE-luciferase, bursicon-stimulated, 4 h | inhibition, % at 9.99 µM | actives 0.35% (n = 380,000) | AID 720647;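 active means drop in luminescence signal, shown as inhibition above about 50% in the replicate tests, limit read from the data, passing the limit was not always enough; inconclusive means probably only some replicates passing the limit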;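 further: agonist challenge used bursicon conditioned medium at about half maximal strength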
The depositor's hits bear a star; ? = inconclusive; nt = not tested or not shown.

SMILES	TRPM1 prom inh	PAX8 inh HTS	PGC1a acetyl inh	EBV LMP1 NFkB	EWS-Fli block	LGR2 antag
CC(C)NC(=O)N(C)C[C@@H]1Oc2ncc(C#CC3(O)CCCC3)cc2C(=O)N([C@H](C)CO)C[C@H]1C	nt	nt	-5.0	nt	0.2	7.2
CC(=O)Nc1cc(-c2cccc(C(=O)NCCN(C)C)c2)cn2c(-c3cccc(C(F)(F)F)c3)cnc12	nt	106.4*	-16.3	nt	55.1*	-3.6
C[C@@H]1CN([C@@H](C)CO)C(=O)c2cc(NC(=O)c3ccncc3)ccc2O[C@@H](C)CCCCO[C@@H]1CN(C)S(=O)(=O)c1ccc(F)cc1	nt	nt	0.9	nt	-3.6	11.1
Cc1ccc(NC(=S)NCc2cccs2)cc1	-0.4	nt	9.5	86.6*	nt	nt
C[C@H]1CN([C@@H](C)CO)C(=O)c2c(c3ccccc3n2C)-c2ccccc2CO[C@@H]1CN(C)Cc1cccc(C(F)(F)F)c1	nt	81.7*	nt	nt	3.0	16.3
CCc1nc(N2[C@@H](C#N)[C@H](c3ccccc3-c3ccccc3F)[C@@H]2CO)sc1C	nt	-14.7	7.1	nt	58.1*	22.6
CCCCC[C@@H](C)N1C[C@@H](COCc2ccccc2)Oc2cc(N3CC[C@@H](N(C)C)C3)ccc2S1(=O)=O	nt	17.4	nt	nt	19.1	-0.5
COc1ccccc1C#Cc1ccc([C@H]2[C@@H](C#N)N(C(=O)C3CCC3)[C@H]2CO)cc1	nt	64.2*	1.0	nt	-17.0	-7.9
COc1ccc(C(C#N)=C2C=CC(=NO)C=C2)cc1	-1.8	-34.8	nt	-18.1	6.2	-9.9
C/C=C/c1cnc2c(c1)C(=O)N([C@H](C)CO)C[C@@H](C)[C@@H](CN(C)S(=O)(=O)c1cn(C)cn1)O2	nt	-9.4	2.6	nt	3.4	-8.2
COc1ccc([Si](C)(C)[C@@H]2[C@@H](CCO)O[C@]3(C(=O)N(Cc4ccc(NC(=O)[C@H](C)O)cc4)c4ccccc43)[C@H]2C)cc1	nt	101.1*	nt	nt	22.9	nt
O=S(=O)(c1ccccc1F)N1CC[C@@H]2[C@@H](CO)Nc3ccc(-c4ccccc4)cc3[C@@H]21	nt	14.8	-5.3	nt	5.3	-0.9
Cc1cccc(-c2cc3c(N=O)c4ccccc4c-3n[nH]2)c1	-3.8	-65.6	nt	-24.6	-4.1	-10.5
COc1ccc2c3c([nH]c2c1)[C@@H](CO)N(C(=O)c1ccncc1)CC31CCN(Cc2cccnc2)CC1	nt	nt	nt	nt	-11.9	13.2
CCOc1ccc(Nc2cc(C)nc(-n3nc(C)cc3C)n2)cc1	42.3	67.9*	-3.6	9.7	nt	nt
Cc1csc(NC(=O)CSc2nnc(-c3ccc(Cl)cc3)n2N)n1	8.4	nt	-1.2	-3.5	nt	-7.8
CCCCCOP(=O)(c1ccccc1)c1ccccc1	4.9	95.2*	-8.4	-25.1	8.7	27.0
Cc1cc2oc(=O)cc(CN3CCN(c4ccccc4)CC3)c2cc1Cl	nt	5.0	-2.6	nt	-8.5	11.7
C[C@H](CO)N1C[C@H](C)[C@@H](CN(C)Cc2ccc(-c3ccccc3)cc2)Oc2ccc(NS(=O)(=O)c3ccccc3)cc2CC1=O	nt	79.9*	-6.3	nt	18.3	9.5
CCCNC(=O)N1[C@H](CNC(=O)c2ccc(F)cc2)[C@H](c2ccccc2)[C@@H]1CO	nt	7.3	-3.3	nt	-3.9	-3.6
COC(=O)c1cc(C(=O)N2CCN(c3cccc(Cl)c3)CC2)cc([N+](=O)[O-])c1	5.4	56.7	-77.5	13.5	50.9*	-5.4
C[C@@H]1CCCCO[C@@H](CN(C)Cc2ccc(Cl)c(Cl)c2)[C@@H](C)CN([C@@H](C)CO)C(=O)c2cc(NC(=O)c3ccccc3)ccc2O1	nt	66.5*	-5.9	nt	8.8	9.1
CC(=O)NC1=C(N(C)C2CCS(=O)(=O)C2)C(=O)c2ccccc2C1=O (configuration not stated)	63.8*	3.5	5.8	11.7	3.6	nt
CC[C@]1(c2ccccc2OC)ON(c2ccccc2C(F)(F)F)C1=O	nt	83.7*	nt	nt	22.8	-3.5
COc1ccc(Nc2c3c(nc4ccccc24)CCCC3)cc1OC	9.8	0.6	nt	0.3	-5.1	20.6
SMILES	TRPM1 prom inh	PAX8 inh HTS	PGC1a acetyl inh	EBV LMP1 NFkB	EWS-Fli block	LGR2 antag
O=C(CN1C(=O)NC2NC(=O)NC21)NN=C1CCCC1 (configuration not stated)	-1.9	83.1*	nt	-1.0	-6.9	10.1
O=C(C[C@H]1CC[C@H](NC(=O)C2CCC2)[C@H](CO)O1)NC1CCC1	nt	-8.1	-2.8	nt	2.5	-4.5
CC(=O)N(C)C[C@H]1Oc2cc(C#CCN(C)C)ccc2S(=O)(=O)N([C@H](C)CO)C[C@@H]1C	nt	nt	-3.9	nt	1.5	-10.2
CCc1ccc(NC(=O)c2cnn3ccccc23)cc1	50.7	81.7*	-1.4	34.6	71.3*	nt
CCC(/C=C1\Sc2ccc(OC)cc2N1CCO)=C\c1sc2ccc(OC)cc2[n+]1CCO	96.1*	16.2	8.0	45.8*	3.0	-18.3
CCN(CC)c1ccc2nc3ccccc3[n+](CC)c2c1	66.5*	nt	nt	1.3	nt	nt
CC(=O)N1[C@H](C(=O)Nc2ccccc2)[C@@H](CO)[C@@H]2Cn3c(ccc(C4=CCCC4)c3=O)[C@@H]21	nt	nt	nt	nt	-4.3	7.0
Cc1ccccc1S(=O)(=O)N1CCCCN2[C@@H](CO)[C@H](c3ccc(-c4ccccc4)cc3)[C@@H]2C1	nt	8.3	-8.8	nt	13.3	nt
COCCNC(=O)C[C@H]1CC[C@@H]2[C@H](COC[C@H](O)CN2Cc2cccc(-c3ccncc3)c2)O1	nt	1.3	5.1	nt	3.0	-2.4
COc1ccccc1-c1cc(C(F)(F)F)nc(S(=O)(=O)CCCC(=O)N2CCCCC2C)n1 (configuration not stated)	90.8*	8.7	20.7	0.2	nt	nt
CO[C@H]1CN(C)C(=O)c2ccc(NC(C)=O)cc2OC[C@H](C)N(C(=O)C2CCOCC2)C[C@@H]1C	nt	-43.6	2.0	nt	-3.1	-4.6
CC(C)CC(=O)NC(c1cccs1)c1ccc2cccnc2c1O (configuration not stated)	?	nt	11.7	37.1	nt	nt
CCCCCC(CC(=O)NO)C(=O)NC(C(=O)N1CCCC1CO)C(C)C (configuration not stated)	-1.4	90.1*	-20.6	4.5	-9.6	nt
C[C@H](CO)N1C[C@H](C)[C@H](CN(C)CC2CCCCC2)Oc2ccc(NC(=O)Nc3ccc(F)cc3)cc2CC1=O	nt	9.4	nt	nt	60.4*	14.6
CCCC#Cc1ccc([C@@H]2[C@@H](CO)N3C(=O)CN(C(=O)Nc4cc(F)ccc4F)C[C@@H]23)cc1	nt	37.1	0.3	nt	7.5	8.9
C[C@H](CO)N1C[C@H](C)[C@H](CN(C)C(=O)NC2CCCCC2)Oc2ccc(N(C)C)cc2C1=O	nt	-12.2	-7.3	nt	nt	-28.6
